Screening results: PubChem BioAssay, National Center for Advancing Translational Sciences (NCATS)
Sampled rows, rich in hits. Any-hit rate of the full collection: about 3.5%.
Sm TGR inh = blocks Schistosoma mansoni thioredoxin glutathione reductase | purified TGR, DTNB reduction, TNB absorbance 405 nm | Q962Y6 | AID 485364 | 3% of 360,000 active | Potency, µM (top dose mostly 114 µM), without a hit: at the highest dose activity change, negative = inhibition, actives largely listed as inhibitors; note: % is set by controls: 0 for no effect and ±100 for the full control effect; nearly all actives have a fitted effect of over 60% in size
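TGR 20 nM + NADPH 100 uM (dispensed conc.), cpd preinc 15 min RT; start with NADPH (500 uM addition) then DTNB (15 mM addition). Kinetic TNB absorbance, 405 nm filter. Four-parameter Hill fit across titration.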
LmPK inhibitor = blocks Leishmania mexicana pyruvate kinase activity; purified LmPK, Kinase-Glo ATP luminescence, 1 h; Potency, µM (doses to about 57.5 µM), inactives show top-dose activity change, negative = inhibition, hits mostly inhibitors; 0.37% of 290,000 active; AID 1721; note: % is set by controls: 0 for no effect and ±100 for the full control effect
Target sequence (Q27686 whole entry, looked up): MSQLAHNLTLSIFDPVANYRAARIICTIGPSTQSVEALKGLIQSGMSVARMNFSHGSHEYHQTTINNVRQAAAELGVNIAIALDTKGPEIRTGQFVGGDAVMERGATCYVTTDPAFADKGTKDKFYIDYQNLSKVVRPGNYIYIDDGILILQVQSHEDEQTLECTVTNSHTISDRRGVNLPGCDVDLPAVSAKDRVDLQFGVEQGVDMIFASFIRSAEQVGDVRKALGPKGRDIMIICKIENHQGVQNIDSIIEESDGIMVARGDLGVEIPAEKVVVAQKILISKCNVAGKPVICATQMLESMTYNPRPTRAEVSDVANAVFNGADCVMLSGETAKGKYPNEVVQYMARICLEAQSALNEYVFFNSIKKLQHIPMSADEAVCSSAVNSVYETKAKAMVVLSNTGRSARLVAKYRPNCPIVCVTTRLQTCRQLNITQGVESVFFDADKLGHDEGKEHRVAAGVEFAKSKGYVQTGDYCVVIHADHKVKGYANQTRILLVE
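Purified LmPK (0.1 nM) converted ADP (0.1 mM) to ATP with PEP (0.5 mM) in imidazole buffer pH 7.2 with KCl and MgCl2, 1 h at room temperature. ATP was read by Kinase-Glo luminescence; data normalized to uninhibited and no-enzyme controls.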
RE007 growth inh = less growth of the S. pombe RE007 Vpr strain; Potency, µM (top dose mostly 92.2 µM), for inactives: at the highest dose activity change, negative = less growth, hits mostly inhibitors; 0.21% of 360,000 active; AID 651644; S. pombe RE007 Vpr strain, BacTiter-Glo ATP luminescence, 24 h; active = well fitted falling curve with a large enough effect; inconclusive = small, poorly fitted or top-dose-only effect; inactive = no such curve, though single readings can be large or run the other way; note: % is set by controls: 0 for no effect and ±100 for the full control effect; nearly all actives have a fitted effect of over 50% in size
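Fission yeast strain RE007, carrying one chromosomally integrated HIV-1 vpr copy, was seeded at OD 0.01 in PMG+AL medium with 23 nL pinned compound. After 24 h at 30 °C and 99% humidity, viability was read by BacTiter-Glo luminescence.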
Tb PYK inh = inhibitors of Trypanosoma brucei pyruvate kinase; Q57TT1; TbPYK enzyme, Kinase-Glo Plus ATP luminescence, 45 min; Potency, µM (series often up to 76.8 µM), for the others: top-dose activity, negative = inhibition, actives largely listed as inhibitors; 0.12% of 410,000 active; AID 624173; note: % is set by controls: 0 for no effect and ±100 for the full control effect; nearly all actives have a fitted effect of over 50% in size
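Assay buffer: 50 mM TEA pH 7.2, 100 mM KCl, 10 mM MgCl2, 0.05% BSA, 0.01% Tween-20. Pyruvate kinase from T. brucei plus substrate met compound, then ADP (130 uM final). Luminescence was read post 45 min RT.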
Giardia FBPA inh = blocks Giardia fructose-bisphosphate aldolase activity | A8B2U2 | AID 2451 | 0.71% of 290,000 active | Potency, µM (doses to about 59.6 µM), inactives show at the highest dose activity, negative = inhibition, actives largely listed as inhibitors | purified Giardia FBPA; note: % is set by controls: 0 for no effect and ±100 for the full control effect; nearly all actives have a fitted effect of over 55% in size
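40 nM FBPA preincubated 10 min at RT with compound (up to 57.5 uM final), then substrate plus GAPDH/TPI/NAD/arsenate coupling and diaphorase/resazurin added. Fluorescence read after 20 min at RT, 525/598 nm.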
NS1 inh = influenza NS1 inhibition; AID 2326; 0.4% of 270,000 active; Potency, µM (highest dose often 46.1 µM), without a hit: at the top dose activity, positive = more growth; calls by dose curve; note: actives are rising curves; nearly all actives have a fitted effect of over 50% in size
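In this qHTS, NS1 from influenza A is expressed in budding yeast, where it slows growth. Cells are switched from glucose to 2% galactose medium (pH 6.0, -URA), treated with compound, and growth recovery is read at OD600.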
Active calls of the source: *; u = inconclusive; x = no result given; [ ] = dose if it differs, or a comment. Unless noted, calls come from the whole dose curve; as a rule, active = well fitted curve in the direction sought with a large enough effect; inconclusive = small, poorly fitted or top-dose-only effect, or another doubt; inactive = no such curve, though single readings can be large; an effect the other way counts as inactive or inconclusive. Potency is the fitted concentration of half-maximal effect.

SMILES	Sm TGR inh	LmPK inhibitor	RE007 growth inh	Tb PYK inh	Giardia FBPA inh	NS1 inh
CN(Cc1ccccc1)S(=O)(=O)c1ccc(NC(=O)c2cc(=O)c3ccccc3o2)cc1	-1%	x	x	0%	x	x
COc1ccc2oc(=O)c(C(=O)N3CCN(C(=O)c4ccccc4)CC3)cc2c1	-8%	-4%	2%	4%	0%	4%
C(=C\c1ccco1)/c1ccc2ccccc2n1	7.9µM*	u	u	u	-20%	-30%
Cc1c(Cl)c(C(F)F)nn1CC(=O)NC1C(=O)N2C(C(=O)O)=C(CSc3nnnn3C)CSC12 (stereo not given)	4µM*	9%	-8%	-7%	-20%	x
Cc1cc(C)c2c(=O)n(CC(=O)Nc3ccc(Br)c(C)c3)sc2n1	-30%	-22%	u	8.9µM*	-19%	-88%
COc1cc(OC)c(OC)cc1CNCCc1ccc2c(c1)OCO2	40µM*	0%	-19%	0%	-24%	-3%
CCOc1cc(N2CCOCC2)c(OCC)cc1NC(=O)COC(=O)c1ccccc1C	-3%	1%	-1%	-2%	-2%	28%
CCCCCCCCCC[N+](C)(C)CC/C=C1/c2ccccc2Sc2ccc(Cl)cc21	18µM*	1%	x	1%	0%	-4%
O=C(CC(Nc1ccc(F)cc1)C(=O)OCC(=O)c1cccs1)c1ccccc1 (stereo not given)	8.9µM*	1%	u	4%	-1%	-28%
O=C1CS(=O)(=O)C2(C(=O)Nc3ccccc32)N1c1cccc(Cl)c1 (stereo not given)	2%	x	x	-4%	x	x
CN1CCc2c(sc(NC(=O)c3ccc(S(=O)(=O)N4CCCC4)cc3)c2C(N)=O)C1	100µM*	-11%	-1%	-3%	x	19%
O=c1c(Br)c(Br)cnn1-c1ccccc1	3.2µM*	3%	u	5%	-3%	-44%
CN(C)CCC=C1c2ccccc2CCc2ccccc21	7.1µM*	2%	10%[18.4 µM]	3%	u	-6%
Cc1ccc(S(=O)(=O)N2CCCCC2)cc1NC(=O)Nc1ccc(Cl)cc1Cl	-4%	0%	1%	5%	2%	3%
COc1ccc(CN2CCN(c3ccc(F)cc3)CC2)c(OC)c1OC	8%	2%	-20%	2%	-12%	1%
CSc1ccc(CN(C)CC(=O)Nc2ccc(NC(C)=O)cc2)cc1	3%	5%[11.5 µM]	1%	-3%	3%	x
CCOC(=O)c1[nH]c(=S)n(-c2ccccc2)c1C(=O)OCC	x	x	-4%	2.5µM*	x	x
CCOc1ccc(CNc2cc(C)nc3nc(-c4cccc(C)c4)nn23)cc1OC	u	x	x	-2%	x	x
CCc1cccc(C)c1NS(=O)(=O)c1ccc2c(c1)CC(C)N2C(=O)C1CC1 (stereo not given)	8%	x	x	5%	x	x
CCn1cc(C(=O)NC(=S)Nc2ccccc2Br)cn1	79µM*	-1%	4%	3%	-20%	-2%
Cc1ccc(C2=NN(C(=O)CSc3nc4ncc(Cl)cc4[nH]3)C(c3ccco3)C2)cc1 (stereo not given)	14µM*	1%	13%	1%	-14%	x
O=C1C2=C(C(=O)c3ccccc31)C1O[C@](CCCCN3C(=O)c4ccccc4C3=O)(Cc3c1ccc1ccccc31)O2	-29%[22.9 µM]	1%[11.5 µM]	x	x	1%[12.9 µM]	25%
Cc1ccc(S(=O)(=O)N2CCCC2C(=O)OCc2ccccc2)cc1 (stereo not given)	6%	1%	0%	-9%	1%	-2%
CCCCCCCCCCCNC(=O)c1ccoc1C	18µM*	2%	-16%	0%	-3%	-12%
Cc1cccn2c(=O)c(C(=O)NCc3cccc(F)c3)cnc12	0%	x	x	2%	x	x
SMILES	Sm TGR inh	LmPK inhibitor	RE007 growth inh	Tb PYK inh	Giardia FBPA inh	NS1 inh
CC12CN3CC(C)(CN(C1)C3c1ccc3ccccc3c1O)C2=O (stereo not given)	-5%	8%	-11%	-2%	13µM*	3%
CCOC(=O)N1CCC(N2CCN(Cc3ccc(C)o3)C(CCO)C2)CC1 (stereo not given)	-7%	0%	-10%	-5%	3%	1%
CC(C)CNS(=O)(=O)c1ccc(CCC(=O)NCc2ccco2)cc1	45µM*	3%	9%	-15%	-1%	1%
COc1ccc(S(=O)Cc2ccc(C(=O)NCc3cccc(OC)c3)o2)cc1 (stereo not given)	25µM*	-2%	-7%	3%	x	-3%
OCCC1CN(Cc2ccc3cc(Cl)ccc3n2)CCN1Cc1ccsc1 (stereo not given)	35µM*	-7%	-10%	-11%	-15%	5%
COc1ccc(CCNC(=O)C(=O)NCC(c2ccco2)S(=O)(=O)c2ccccc2)cc1OC (stereo not given)	13µM*	x	x	0%	x	x
CCOC(=O)c1ccc(N2C(=O)c3n[nH]c(C)c3C2c2ccc(OC)c(OC)c2)cc1 (stereo not given)	u	17%	-4%	-6%	26%	-13%
COc1ccc(NCc2cccn2-c2nnc(N3CCCCC3)s2)cc1OC	45µM*	x	x	-18%	x	x
O=c1cc(-c2ccccc2)oc2cc(O)c(O)c(O)c12	x	x	-7%	u	10µM*	x
CC1CN(C(=O)c2ccc(COc3ccccc3Cl)o2)CC(C)O1 (stereo not given)	-15%	-2%	-25%	4%	3%	-22%
Cc1ccc(N2C(=O)CC(N3CCN(c4ccc(F)cc4)CC3)C2=O)c(C)c1 (stereo not given)	-31%	1%	-24%	-2%	-18%	15%
Cc1cc(N/N=C/c2ccccc2O)c2ccccc2n1	0%	1%	18%	4%	-1%	-7%
COCCCCCCCCCCCC(=O)O	x	x	x	x	4%	x
O=C(Cc1nc2ccccc2[nH]1)N/N=C/c1ccccc1	-12%	-2%	3%	3%	1%	u
CCN1CCN(C(=O)C2CCC(=O)N(Cc3cccc(C(F)(F)F)c3)C2)CC1 (stereo not given)	-9%	-2%	3%	-4%	-5%	3%
Cc1[nH]c(=O)[nH]c(=O)c1S(=O)(=O)Nc1cccc(Cl)c1C	4%	x	x	-3%	x	x
COc1cc([N+](=O)[O-])ccc1NC(=O)Nc1ccc(C(=O)N2CCCC2)cc1	u	-2%	-7%	-6%	x	1%
CCN1C(=O)C2(C(C#N)=C(N)Oc3n[nH]c(-c4ccccc4)c32)c2ccccc21 (stereo not given)	-10%	7%	7%	-6%	-5%	-10%
O=C(CSc1nc2sc3c(c2c(=O)n1-c1ccccc1)CCCC3)NCc1ccco1	-11%	0%	6%	-5%	4%	3%
Cc1cc(CN(C)C(=O)CC2C(=O)NCCN2Cc2c(F)cccc2Cl)n[nH]1 (stereo not given)	40µM*	3%	-6%	-5%	-20%	1%
CN1CCN(C(=O)c2cc3nc(-c4ccco4)cc(C(F)(F)F)n3n2)CC1	-2%	5%	11%	-7%	2%	2%
CCn1nc(NC(=O)c2ccco2)c2cc3ccccc3nc21	3%[11.4 µM]	-1%	2%	0%	-6%	-19%
CCC(C)(C)n1nnnc1C(c1ccc(O)c(OC)c1)N1CCc2ccccc2C1 (stereo not given)	0.25µM*	4%	0%	-48%	-24%	4%
